Values joined by “and” are separate entries in the source; they are usually repeats but may differ in a detail not shown here. Equal entries are not always repeated. This is part of a sample that, as a whole, favours compounds with a hit. Of some 79,000 tested, about 15% had one in any assay. Some structures have more than one record in an assay (separate samples or runs), and their calls can disagree. Active and inactive are the calls of the source. Cut-off read from the data, not from the text of the source: active = growth inhibition above about 70%; inactive = the rest.
Columns and labels:
[1] = NCI Yeast Anticancer Drug Screen. Data for the rad52 strain (AID 147);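 note: 0% = growth of vehicle-treated control cultures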; conditions: S. cerevisiae rad52 mutant growth inhibition, stronger effect = higher value
Outline: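 Yeast strain carrying a DNA damage repair alteration was exposed to test compounds. Growth inhibition was measured relative to vehicle-treated controls.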

[2] = NCI Yeast Anticancer Drug Screen. Data for the wt1 strain (AID 149);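 note: 0% = growth of vehicle-treated wt1 cultures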; conditions: S. cerevisiae wt1 strain (SPY 50644) growth inhibition, stronger effect = higher value
Outline: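 wt1 strain grown with compound or vehicle; inhibition taken from the growth difference.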

[3] = NCI Yeast Anticancer Drug Screen. Data for the rad50EPP+ strain (AID 151);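 note: 0% = growth of vehicle-treated control cultures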; conditions: S. cerevisiae rad50 mutant strain, stronger effect = higher value
Outline: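 Yeast strain carrying rad50 alteration (rad50EPP+) exposed to compounds; growth inhibition measured relative to vehicle-treated controls.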

[4] = NCI Yeast Anticancer Drug Screen. Data for the rad50 strain (AID 155);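 note: 0% = growth of vehicle-only cultures of the same strain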; conditions: S. cerevisiae rad50 strain growth inhibition, stronger effect = higher value
Outline: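 DNA repair mutant yeast, compound exposure, growth read-out; inhibition is taken relative to vehicle.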

[5] = NCI Yeast Anticancer Drug Screen. Data for the mec2-1 strain (AID 157); conditions: S. cerevisiae mec2-1 strain, stronger effect = higher value
Outline: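 mec2-1 yeast strain, carrying an alteration in DNA damage repair or cell cycle control, was exposed to compounds; growth inhibition was measured relative to vehicle-treated controls.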

[6] = NCI Yeast Anticancer Drug Screen. Data for the rad14 strain (AID 159);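 note: 0% = growth of vehicle-treated control cultures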; conditions: S. cerevisiae rad14 strain growth inhibition, stronger effect = higher value
Outline: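 DNA repair-defective yeast, compound-exposed; % growth inhibition derived by comparison with vehicle-treated controls.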

[7] = NCI Yeast Anticancer Drug Screen. Data for the sgs1 mgt1 strain (AID 161);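 note: 0% = growth of cultures given vehicle only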; conditions: S. cerevisiae sgs1 mgt1 strain, stronger effect = higher value
Outline: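 Percent growth inhibition was derived by comparing compound-exposed mutant yeast with vehicle-exposed cultures. The strain carries alterations in DNA damage repair.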

[8] = NCI Yeast Anticancer Drug Screen. Data for the CLN2oe strain (AID 163);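 note: 0% = growth of vehicle-only control cultures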; conditions: S. cerevisiae CLN2oe strain, stronger effect = higher value
Outline: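 Yeast cells carrying a defined cell-cycle control alteration were exposed to test compounds. Growth inhibition was scored against vehicle-treated control cultures.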

[9] = NCI Yeast Anticancer Drug Screen. Data for the cln2 rad14 strain (AID 165);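 note: 0% = growth equal to vehicle treated cultures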; conditions: S. cerevisiae cln2 rad14 strain, stronger effect = higher value
Outline: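 Yeast carrying cln2 and rad14 alterations (cell cycle control and DNA damage repair) were exposed to compounds. Growth inhibition was measured against vehicle-treated controls.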

[10] = NCI Yeast Anticancer Drug Screen. Data for the bub3 strain (AID 167); conditions: S. cerevisiae bub3 mutant strain, stronger effect = higher value
Outline: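 In this screen, a yeast mutant lacking normal mitotic checkpoint function is challenged with compound. Relative growth versus vehicle gives the inhibition value.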

[11] = NCI Yeast Anticancer Drug Screen. Data for the wt2 strain (AID 169);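 note: 0% = growth of vehicle-treated yeast cultures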; conditions: S. cerevisiae wt2 strain growth inhibition, stronger effect = higher value
Outline: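 Yeast cells were exposed to test compounds, and growth inhibition was measured relative to vehicle-treated controls.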

[12] = NCI Yeast Anticancer Drug Screen. Data for the mlh1 strain (AID 171);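 note: 0% = growth of vehicle-treated control cultures of the same strain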; conditions: S. cerevisiae mlh1 strain growth inhibition, stronger effect = higher value
Outline: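 Yeast carrying a defined genetic alteration in DNA damage repair or cell cycle control were exposed to test compounds. Growth inhibition was measured relative to vehicle-treated controls.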

[13] = NCI Yeast Anticancer Drug Screen. Data for the sgs1 strain (AID 173);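 note: 0% = growth of vehicle-only control cultures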; conditions: S. cerevisiae sgs1 mutant, stronger effect = higher value
Outline: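 Yeast mutant strains carrying defined defects in DNA damage repair or cell cycle control were exposed to test compounds. Growth inhibition was scored against vehicle-treated controls.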

[14] = NCI Yeast Anticancer Drug Screen. Data for the mlh1 rad18 strain (AID 175); conditions: S. cerevisiae mlh1 rad18 strain growth inhibition, stronger effect = higher value
Outline: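 Growth inhibition of the yeast strain was measured after compound exposure and expressed relative to vehicle-treated controls. The strain carries defined defects in DNA damage repair.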

[15] = NCI Yeast Anticancer Drug Screen. Data for the rad18 strain (AID 177); conditions: S. cerevisiae rad18 mutant growth inhibition, stronger effect = higher value
Outline: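 Yeast carrying a defined DNA damage repair alteration were exposed to compounds. Growth inhibition was expressed relative to vehicle-treated controls.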

[16] = at 5.0 µM (retest, dose inferred, filed as 0.5)
[17] = at 50.0 µM (retest, dose inferred, filed as 5.0)

Measured: growth inhibition

O=c1ccc(=O)n(-c2ccccc2)[nH]1
85.3% (active) and -33% (inactive): [4]; at 50.0 µM
active: [1]; at 33.0 µM 79% | [1]; at 100.0 µM 97% | [2]; at 33.0 µM 71% | [2]; at 100.0 µM 95% | [3]; at 33.0 µM 75% | [3]; at 100.0 µM 87% | [4]; at 33.0 µM 82% | [4]; [17] 90% | [4]; at 100.0 µM 95% | [5]; at 33.0 µM 78% | [5]; [17] 95% | [5]; at 100.0 µM 98% | [6]; at 100.0 µM 96% | [7]; [17] 84% | [8]; at 33.0 µM 71% | [8]; at 100.0 µM 97% | [9]; [17] 79% | [10]; at 33.0 µM 83% | [10]; [17] 97% | [10]; at 100.0 µM 98% | [11]; at 100.0 µM 93% | [12]; at 33.0 µM 87% | [12]; at 100.0 µM 99% | [13]; at 33.0 µM 89% | [13]; at 100.0 µM 98% | [14]; [17] 95% | [15]; at 33.0 µM 84% | [15]; at 100.0 µM 94%
inactive: [1]; at 1.2 µM -29% | [1]; at 3.7 µM -11% | [1]; at 11.0 µM 17% | [2]; at 1.2 µM -16% | [2]; at 3.7 µM -10% | [2]; at 11.0 µM 29% | [3]; at 1.2 µM -24% | [3]; at 3.7 µM -5% | [3]; at 11.0 µM 38% | [4]; at 1.2 µM -14% | [4]; at 3.7 µM -3% | [4]; [16] 25% | [4]; at 11.0 µM 28% | [5]; at 1.2 µM -23% | [5]; at 3.7 µM -24% | [5]; [16] -17% | [5]; at 11.0 µM 2% | [6]; at 1.2 µM -12% | [6]; at 3.7 µM -9% | [6]; at 11.0 µM 4% | [6]; at 33.0 µM 60% | [7]; [16] 1% | [8]; at 1.2 µM 7% | [8]; at 3.7 µM 20% | [8]; at 11.0 µM 29% | [9]; [16] 18% | [9]; at 50.0 µM 58.5% and -14.5% | [10]; at 1.2 µM -13% | [10]; at 3.7 µM -23% | [10]; [16] 41% | [10]; at 11.0 µM 2% | [11]; at 1.2 µM -15% | [11]; at 3.7 µM -10% | [11]; at 11.0 µM 1% | [11]; at 33.0 µM 66% | [12]; at 1.2 µM -2% | [12]; at 3.7 µM -4% | [12]; at 11.0 µM 30% | [13]; at 1.2 µM 15% | [13]; at 3.7 µM 27% | [13]; at 11.0 µM 58% | [14]; [16] 38% | [15]; at 1.2 µM -20% | [15]; at 3.7 µM 3% | [15]; at 11.0 µM 47%
79.4% (active) and -20.1% (inactive): [14]; at 50.0 µM
86.2% (active) and -25.4% (inactive): [10]; at 50.0 µM
91.3% (active) and -13.6% (inactive): [7]; at 50.0 µM
85% (active) and -26.4% (inactive): [5]; at 50.0 µM

C[C@@](O)(/C=C/[C@H]1CC=CC(=O)O1)[C@@H](C[C@@H](O)\C=C/C=C\C=C\CO)OP(=O)(O)O
inactive: [1]; at 1.2 µM 26% | [1]; at 3.7 µM 22% | [1]; at 11.0 µM 37% | [1]; at 33.0 µM 66% | [2]; at 1.2 µM 18% | [2]; at 3.7 µM 13% | [2]; at 11.0 µM 15% | [2]; at 33.0 µM 35% | [3]; at 1.2 µM 18% | [3]; at 3.7 µM 15% | [3]; at 11.0 µM 17% | [3]; at 33.0 µM 25% | [3]; at 100.0 µM 33% | [4]; at 1.2 µM 27% | [4]; at 3.7 µM 30% | [4]; [16] 1% | [4]; at 11.0 µM 41% | [4]; at 33.0 µM 62% | [4]; [17] 53% | [4]; at 50.0 µM 67.2% | [5]; at 1.2 µM 9% | [5]; at 3.7 µM 22% | [5]; [16] -2% | [5]; at 11.0 µM 25% | [5]; at 33.0 µM 46% | [5]; [17] 34% | [5]; at 50.0 µM 50.6% | [6]; at 1.2 µM 9% | [6]; at 3.7 µM 13% | [6]; at 11.0 µM 11% | [6]; at 33.0 µM 50% | [7]; [16] 17% | [7]; [17] 60% | [8]; at 1.2 µM 46% | [8]; at 3.7 µM 26% | [8]; at 11.0 µM 25% | [8]; at 33.0 µM 54% | [9]; [16] 5% | [9]; [17] 17% | [9]; at 50.0 µM 42.6% | [10]; at 1.2 µM 29% | [10]; at 3.7 µM 45% | [10]; [16] 34% | [10]; at 11.0 µM 63% | [11]; at 1.2 µM 4% | [11]; at 3.7 µM 19% | [11]; at 11.0 µM 20% | [11]; at 33.0 µM 39% | [12]; at 1.2 µM 21% | [12]; at 3.7 µM 20% | [12]; at 11.0 µM 34% | [12]; at 33.0 µM 61% | [13]; at 1.2 µM 33% | [13]; at 3.7 µM 32% | [13]; at 11.0 µM 42% | [13]; at 33.0 µM 59% | [14]; [16] -2% | [14]; [17] 48% | [14]; at 50.0 µM 19.3% | [15]; at 1.2 µM 40% | [15]; at 3.7 µM 34% | [15]; at 11.0 µM 41% | [15]; at 33.0 µM 54%
active: [1]; at 100.0 µM 90% | [2]; at 100.0 µM 81% | [4]; at 100.0 µM 92% | [5]; at 100.0 µM 84% | [6]; at 100.0 µM 94% | [7]; at 50.0 µM 73% | [8]; at 100.0 µM 82% | [10]; at 33.0 µM 86% | [10]; [17] 91% | [10]; at 50.0 µM 86.1% | [10]; at 100.0 µM 93% | [11]; at 100.0 µM 88% | [12]; at 100.0 µM 88% | [13]; at 100.0 µM 90% | [15]; at 100.0 µM 84%
